# According to PubChem BioAssay (NCI):
# This is part of a sample that, as a whole, favours compounds with a hit. Of some 79,000 tested, about 15% had one in any assay. Unmarked numbers belong to inactive results. Calls of active or inactive are those of the source. Rule as the data show it: active = growth inhibition above about 70%; inactive = the rest.
# Assay: NCI Yeast Anticancer Drug Screen. Data for the mlh1 rad18 strain (AID 175)
# Settings: S. cerevisiae mlh1 rad18 strain growth inhibition; at 50.0 µM; active compounds read high
# How it was run: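 Compound-treated yeast growth, normalised to vehicle controls. Strain bears defined DNA repair mutations.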
row,SMILES,growth inhibition
1,Cc1nnc2nc3c(nn12)c1ccccc1n3C,5.45%
2,CS(=O)c1cc(=O)c2ccccc2s1 (configuration not stated),99% (active)
3,COC(=O)C1=C(C)NC(C)=C(C(=O)OC)C1c1ccc(NCc2ccccc2)c([N+](=O)[O-])c1,40.1%
4,C/C(=N/NC(=S)Nc1ccccc1Cl)c1ccccn1,77.2% (active)
5,Nc1ccccc1Sc1ccc(C(F)(F)F)cc1[N+](=O)[O-],98.9% (active)
6,COc1ccc2nc(-c3ccc(Cl)cc3)[nH]c2c1,60.3%
7,Cc1c(C)c(C)c(C(=O)c2ccccc2C(=O)NCCSC(C)(C)C)c(C)c1C,84.3% (active)
8,COC(=O)C(=O)C(C(=O)Nc1cccc(C)c1C)C1Sc2ccccc2NC1=O (configuration not stated),81.5% (active)
9,Cc1nc2c(O)c3c(c(O)c2nc1C)C1C=CC3CC1,14.2%
10,C[C@]12CCC(=O)C=C1CC[C@@H]1[C@@H]2[C@@H](O)C[C@@]2(C)[C@H]1CC[C@]2(O)C(=O)COC(=O)CCC1CCCC1,84.3% (active)
11,CC(=O)OCCc1ccc(CCc2ccccc2)cc1,62.6%
12,COc1cc2c(cc1OC)C(=O)C(C)(c1ccccc1)NC2 (configuration not stated),97.8% (active)
13,CCCCCCC(/C=C/c1c(Cl)cccc1Cl)=N\O,94.2% (active)
14,O=C1OC(c2ccc(O)cc2)=C(c2ccccc2)C1c1ccccc1 (configuration not stated),99.5% (active)
15,c1cc[c]([Ge]([O]c2cccc3cccnc23)([c]2ccccc2)[c]2ccccc2)cc1,74% (active)
16,CCCCCCCCCCCCCCCCCCOP(=O)([O-])OCC[N+](C)(C)C,91.6% (active)
17,Cc1noc(NS(=O)(=O)c2ccc(NCc3c4ccccc4nc4cc(Cl)ccc34)cc2)c1C,98.3% (active)
18,CCC(=NCCCCCCN=C(CC)c1cc(C)cc([N+](=O)[O-])c1O)c1cc(C)cc([N+](=O)[O-])c1O.[Fe],80.8% (active)
19,O=C(O)c1ccc([N+](=O)[O-])cc1.[Ag],99.2% (active)
20,O=C1C(=O)c2ccccc2C(O)=C1C(c1ccccc1)c1ccccc1,62%
21,CC(=O)SC1C(=O)N(C)C(SC(C)=O)C(=O)N1C (configuration not stated),96.5% (active)
22,COc1ccc2c(c1)CN([C@@H](C)[C@H]1CC[C@H]3[C@@H]4CC[C@H]5C[C@@H](O)CC[C@]5(C)[C@H]4CC[C@]13C)CO2,98.4% (active)
